Compound activity: PubChem BioAssay, National Center for Advancing Translational Sciences (NCATS)
Cycloheximide cs: counter-screen hit for Shiga toxin inhibitors, cycloheximide; cell reporter, cycloheximide protein synthesis inhibition counterscreen; max response, %; hit rate 12% among 300,000; AID 2314; in the data active = max response mostly above about 13%, no sharp cut-off; inactive = mostly below about 14%; note: read at 38.3 µM for the half of the compounds with a filed dose; 0% is about no effect
Shiga toxin inh: Shiga toxin inhibition | Vero cells, Shiga toxin protein synthesis inhibition reporter | inhibition, % at 38.7 µM | hit rate 9.2% among 290,000; in the data active = inhibition mostly above about 28%, no sharp cut-off; inactive = mostly below about 43%; note: 0% is about no effect
Pf growth 96h: inhibits malaria parasite growth, 96 h. P. falciparum luciferase reporter growth, 96 h. Potency, µM (series often up to 28.7 µM), inactives show at the top dose activity change, negative = inhibition, usual class: inhibitors. hit rate 6.9% among 320,000; note: potency is the fitted concentration of half-maximal effect; % is set by controls: 0 for no effect and ±100 for the full control effect
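Luminescence readout: decreased luciferase signal marks inhibited growth of reporter-expressing P. falciparum in infected red cells (2% hematocrit, 0.05% parasitemia final), exposed to compound two generations (96 h, 37 C, 5% CO2).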
Pf growth 48h: inhibits P. falciparum growth in the first generation, 48 h; P. falciparum luciferase growth in erythrocytes, 48 h; Potency, µM (top dose mostly 28.7 µM), inactives show at the top dose activity change, negative = inhibition, hits mostly inhibitors; hit rate 5.9% among 310,000; AID 504832; note: potency is the fitted concentration of half-maximal effect; % is set by controls: 0 for no effect and ±100 for the full control effect
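Firefly luciferase activity from engineered P. falciparum reports growth; inhibitors lower the luminescent signal. Cultures contained 2% hematocrit erythrocytes at 0.1% final parasitemia.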
LmPK inhibitor: blocks Leishmania mexicana pyruvate kinase activity; AID 1721; Q27686; purified LmPK, Kinase-Glo ATP luminescence, 1 h; hit rate 0.37% among 290,000; Potency, µM (series often up to 57.5 µM), for the others: at the highest dose activity change, negative = inhibition, hits mostly inhibitors; note: potency is the fitted concentration of half-maximal effect; % is set by controls: 0 for no effect and ±100 for the full control effect
Target sequence (Q27686 whole entry, looked up): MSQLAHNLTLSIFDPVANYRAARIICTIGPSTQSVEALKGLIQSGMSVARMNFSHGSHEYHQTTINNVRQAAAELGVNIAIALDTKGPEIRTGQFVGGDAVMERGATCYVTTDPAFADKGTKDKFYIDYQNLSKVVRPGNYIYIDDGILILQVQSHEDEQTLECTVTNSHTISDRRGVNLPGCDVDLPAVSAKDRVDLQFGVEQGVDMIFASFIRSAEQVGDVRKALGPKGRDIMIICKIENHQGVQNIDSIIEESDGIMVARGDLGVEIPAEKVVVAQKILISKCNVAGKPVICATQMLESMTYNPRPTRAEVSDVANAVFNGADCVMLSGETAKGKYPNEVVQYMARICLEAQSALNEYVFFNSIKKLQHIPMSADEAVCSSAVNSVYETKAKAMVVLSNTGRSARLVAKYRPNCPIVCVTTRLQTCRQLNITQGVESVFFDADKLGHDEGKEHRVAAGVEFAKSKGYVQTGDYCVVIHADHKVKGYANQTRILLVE
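qHTS format; LmPK 0.1 nM; substrates PEP 0.5 mM and ADP 0.1 mM. One-hour room-temperature incubation, then coupled luciferase luminescence; 0.5 nM enzyme wells mark activation.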
Active calls of the source: *; i = inactive; ? = inconclusive; / = no result shown; [ ] = remark or other dose. In the library only some 22% were active in any assay of this set; here they are far more common. Unless noted, calls come from the whole dose curve; as a rule, active = well fitted inhibition curve with a large enough effect; inconclusive = small, poorly fitted or top-dose-only effect, or another doubt; inactive = no such curve, though single readings can be large or run the other way.

SMILES	Cycloheximide cs	Shiga toxin inh	Pf growth 96h	Pf growth 48h	LmPK inhibitor
COc1ccc(-c2cc(C(=O)NC(C)C)no2)cc1	26.6	58.5*	61.9%	/	-6.3%
CCCc1cc(-c2[nH]ncc2-c2ccc3c(c2)OCCCO3)c(O)cc1O	10.4	-17.4	13.1µM*	?	-0.3%
COc1cc(/C=C2/C(=N)N3N=C(CC(=O)N4CCOCC4)SC3=NC2=O)ccc1OCc1ccc(F)cc1	39.5*	106.0*	?	2.8%	-11.0%
O=C(c1cccc(C(F)(F)F)c1)N(c1ccccn1)C1CCCCC1	5.1	-6.2	-29.5%	-24.5%	0.7%
O=C(CSc1ncn[nH]1)c1ccccc1	16.6	51.6*	15.9%	15.3%	8.0%
COc1ccc(-c2cc(C(=O)OCc3ccccn3)c3ccccc3n2)cc1	27.0*	9.9	?	?	-4.2%
COc1ccc(-c2cc(=O)oc3cc(OC(C)C(=O)NCc4ccccn4)ccc23)cc1 (centres undefined)	-1.2	7.0	?	?	-4.9%
Cc1nc(N2CCC(C)CC2)c2c(C)c(C(=O)Nc3ccc(C(F)(F)F)cc3)sc2n1	11.7	2.3	?	0.208µM*	-3.3%
CCOc1ccc(NC(=S)c2ccncc2)cc1	15.0	25.9	9.28µM*	33.3%	4.1%
O=C(NC(=S)N1CCCCCC1)c1ccc(Cl)cc1Cl	-1.1	11.7	9.28µM*	?	-0.3%
Cc1nc2c(cc1C#N)C(=O)c1ccccc1-2	8.6	-1.0	22.1%	8.1%	1.5%
CCOc1ccc(S(=O)(=O)N2CCOCC2)cc1NC(=O)CN1C(=O)NC(CC)(c2ccccc2)C1=O (centres undefined)	1.1	-10.1	?	11.7µM*	-4.3%
C=CCNC(=S)/C(=C(/[O-])c1ccc([N+](=O)[O-])cc1)[n+]1ccccc1	-5.0	-10.2	-3.2%	130.0%	-4.5%
O=C(CCc1nc2ccccc2[nH]1)N1CCN(C(=O)c2ccco2)CC1	-3.1	-5.9	?	14.5%	-1.6%
CCCCOc1ccc(C(=O)NCCOc2cccc(OC)c2)cc1	23.5	19.5	?	17.5%	-2.8%
O=C(O)c1cc(N/N=C/C=C/c2ccccc2[N+](=O)[O-])ccc1Cl	41.8*	68.0*	494.5%	313.3%	0.7%
COc1ccc(C2c3[nH]c4ccccc4c3CCN2C(=O)c2cn3ccccc3n2)c(F)c1 (centres undefined)	30.5*	52.6*	?	14.7µM*	0.1%
C/C(=N\NC(=O)c1nnn(-c2nonc2N)c1-c1cccs1)c1cccc(O)c1	-4.6	-7.1	4.5%	4.3%	0.1%
CCCOC(=O)Nc1ccc(S(=O)(=O)Nc2ncccn2)cc1	-5.5	-1.3	-2.1%	5.0%	0.9%
COc1ccc2cc(C(=O)NCc3ccccc3)c(=O)oc2c1	13.1*	43.2*	?	103.0%	-3.0%
COC(=O)C1=C(C(=O)OC)[C@@H]2Nc3ccccc3[C@@]23C[C@@H](C(=O)OC)N(S(=O)(=O)c2ccc(Br)cc2)C3=N1	/	/	/	/	-0.7%[11.5 µM]
COc1ccccc1C(c1nnnn1Cc1ccccc1)N1CCN(C2CCCC2)CC1 (centres undefined)	-0.8	-4.2	12.3%	?	2.9%
O=C(O)CCc1ccc(-c2ccc(Br)cc2)o1	9.4	38.9*	-1.8%	11.0%	-15.3%
CNC(=O)c1cc2ccc(OC)cc2oc1=O	12.2*	15.0	/	34.5%	-2.7%
c1ccc(CSc2nnc(-c3ccccn3)n2-c2ccccc2)cc1	0.8	-7.1	/	0.0%	5.7%
SMILES	Cycloheximide cs	Shiga toxin inh	Pf growth 96h	Pf growth 48h	LmPK inhibitor
CN(CCC#N)C(=O)COC(=O)c1ccc(Cl)c(S(=O)(=O)N(C)c2ccccc2)c1	1.8	-13.3	37.4%[1.15 µM]	-4.8%	1.1%
CCN(CC)CCN(CC(=O)N(C1CCCCC1)C1CCCCC1)C(=O)c1ccco1	-6.6	-6.7	34.4%	-17.7%	-2.5%
CC1=CC(C)(C)N(S(=O)(=O)c2ccc(F)cc2)c2ccc(C)cc21	-1.8	-5.3	14.7µM*	/	1.2%
O=C(NCCCl)Nc1cccnc1Cl	12.1*	12.6	-3.4%	6.5%	-3.3%
CCOC(=O)CSc1nc(N)c2c3c(sc2n1)CCCC3	25.1*	51.0	31.2%	/	0.8%
CSc1ccccc1OCc1cc(C(=O)NC(C)c2cnn(C)c2)no1 (centres undefined)	13.5	-8.3	?	17.2%	-8.1%
O=C1C=C(c2ccc3ccccc3c2)C[C@@H](c2ccc(Cl)cc2)C1	/	/	80.6%	?	/
O=C(Nc1ccc(Cl)c(Cl)c1)c1ccco1	48.4*	49.8*	-4.1%	87.2%	2.5%
CCOC(=O)c1csc(NC(=O)c2ccc(N3C(=O)CCC3=O)cc2)n1	1.5	15.7	15.1%	-14.9%	1.5%
CC(=O)c1ccc(NC(=O)CCc2c(C)nc3ncnn3c2C)cc1	21.3*	61.3*	68.1%	19.1%	-3.8%
O=C(c1n[nH]c2ccccc12)N1CCCCC1	19.5	6.0	52.8%	144.7%	2.2%
CCOc1cccc2cc(C(=O)Nc3ccccc3-c3ccccc3)c(=O)oc12	13.1	26.5	0.0%	19.3%	-3.9%
CN(C)CCN(C(=O)c1ccc(C(=O)c2ccccc2)cc1)c1nc2cc3c(cc2s1)OCCO3	36.4*	81.1*	3.3%	26.9%	7.2%
CC(C)c1ccc(C(C)NC(=S)NC2CCCCC2)cc1 (centres undefined)	-1.6	-5.0	3.9%	11.7µM*	3.4%
CCN1C(=O)/C(=C/c2ccc3c(c2)CCN3CCCCl)C(=O)NC1=S	0.4	7.9	0.0%	-0.7%	-22.3%
N#CCCN(C(=O)COC(=O)CNC(=O)c1cccs1)c1ccc(F)cc1	/	/	42.7%	8.8%	/
COc1ccc(S(=O)(=O)c2snnc2C)cc1	1.2	-1.6	14.3%	/	-0.4%
Cc1ccc(-c2nnc(CSc3nnc(C)s3)o2)cc1	33.3*	79.5	/	93.0%	0.3%
C[C@@H](C(=O)Nc1ccc2ccccc2c1)[C@H]1C[C@]1(C)[C@H](NP(=O)(c1ccccc1)c1ccccc1)c1ccccc1	-3.0	6.1	10.4µM*	?	-0.7%
O=C(NCc1ccco1)Nc1cccs1	7.1	18.5	0.0%	71.1%	0.2%
CCOC(=O)CNC(=O)CSc1nc(N)cc(N)n1	-1.5	-12.8	10.4µM*	-3.7%	-3.3%
COc1ccccc1N1CCN(C2=Nc3cccc4cccc2c34)CC1	34.3*	68.6	19.0%	338.4%	1.7%[11.5 µM]
C/C(CC(=O)Nc1ccc2c(c1)OCCO2)=N\NC(=O)C(=O)Nc1ccccc1C	13.1	27.7	36.6%	18.0%	-2.8%
COc1ccc(/C=C(\C#N)C(=O)OCC(=O)Nc2c(C)cccc2C)cc1	-3.1	-8.1	1.7%	-1.3%	1.8%
CN(C)S(=O)(=O)c1cccc(NC(=O)COC(=O)CCc2nc3ccccc3s2)c1	-3.4	-7.8	/	-2.2%	8.2%
Cc1ccccc1CNS(=O)(=O)c1c(C)[nH]c(C)c1C(=O)N1CCCCC1	-0.3	-5.2	?	-22.7%	-7.1%
